In paper PMC5540273 (PLoS ONE, 2017):

Legend:
Conditions in all cases: concentration: 1 μM, replicates: in singlicate; n = 1
CAMK2D = tested on: CAMK2D
CAMK2G = tested on: CAMK2G
CAMK4 = tested on: CAMK4
CAMKK1 = tested on: CAMKK1
CAMKK2 = tested on: CAMKK2
CASK = tested on: CASK
CDC2L1 = tested on: T1, CDC2L1
T1 construct: gene CDK11B

CDC2L2 = tested on: CDC2L2
CDC2L5 = tested on: T2, CDC2L5
T2 construct: gene CDK13

CDK11 = tested on: T3, CDK11
T3 construct: gene CDK19

CDK2 = tested on: CDK2
CDK3 = tested on: CDK3
CDK4-cyclinD1 = tested on: CDK4-cyclinD1
CDK4-cyclinD3 = tested on: CDK4-cyclinD3
CDK4 = tested on: CDK4
CDK5 = tested on: CDK5
CDK7 = tested on: CDK7
CDK8 = tested on: CDK8
CDK9 = tested on: CDK9
CDKL1 = tested on: CDKL1
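Further: KINOMEscan kinase panel screen.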

SMILES	%Inh (CAMK2D)	%Inh (CAMK2G)	%Inh (CAMK4)	%Inh (CAMKK1)	%Inh (CAMKK2)	%Inh (CASK)	%Inh (CDC2L1)	%Inh (CDC2L2)	%Inh (CDC2L5)	%Inh (CDK11)	%Inh (CDK2)	%Inh (CDK3)	%Inh (CDK4-cyclinD1)	%Inh (CDK4-cyclinD3)	%Inh (CDK4)	%Inh (CDK5)	%Inh (CDK7)	%Inh (CDK8)	%Inh (CDK9)	%Inh (CDKL1)
O=C(CCO)NCCn1ccc2ncnc(Nc3ccc(Oc4cccc(C(F)(F)F)c4)c(Cl)c3)c21	0%	0%	0%	0%	7%	0%	0%	0%	0%	0%	0%	0%	0%	0%	0%	0%	0%	6%	0%	15%
CC(C)N1CCC(n2cnc(-c3ccc(F)cc3)c2-c2ccnc(N)n2)CC1 [SB-223132]	1%	4%	0%	21%	6%	0%	5%	19%	0%	10%	0%	28%	0%	0%	10%	0%	0%	54%	0%	57%
Cc1ccc(NC(=O)c2cccc(C#N)c2)cc1-c1ccc(C(=O)Nc2ccncc2)cc1 [GSK1398463]	49%	26%	0%	15%	2%	7%	0%	14%	0%	5%	0%	7%	0%	9%	0%	0%	0%	0%	0%	15%
O=C(c1ccc(-c2cc(-c3c[nH]nc3-c3ccccn3)ccn2)cc1)N1CCCC1 [GW792479]	3%	56%	0%	23%	46%	21%	0%	7%	15%	5%	19%	72%	22%	0%	0%	38%	0%	63%	2%	57%
Cn1ccc2ncnc(Nc3ccc(Oc4cccc(Cl)c4)c(Cl)c3)c21	5%	8%	0%	11%	9%	9%	22%	5%	13%	5%	0%	0%	0%	0%	0%	21%	14%	22%	15%	10%
CCc1nc(-c2cccc(C)c2)c(-c2ccnc(NC(=O)c3ccccc3)c2)s1	0%	10%	0%	4%	7%	0%	11%	2%	12%	5%	0%	0%	15%	6%	13%	21%	24%	1%	0%	0%
